The nature of test [1]: compound effects on lung adenocarcinoma cell viability – A549, calcein-AM fluorescence, 48 h, basal, profiling panel (AID 1162). Also: test concentration not given here. The following applies: higher = more signal.
Test [2] can be described thus: compound effects on differentiated 3T3-L1 adipocyte viability – cell-based, 3T3-L1 adipocytes, calcein-AM fluorescence, 48 h, basal, profiling panel (AID 1163). Also: test concentration not given here. The following applies: 3T3-L1 adipocytes viability, higher = more signal.
Test [3] in a line: compound effects on hepatocellular carcinoma cell viability – HepG2, calcein-AM fluorescence, 48 h, basal, profiling panel (AID 1164). Also: test concentration not given here. The following applies: higher = more signal.
The nature of test [4]: compound effects on multiple myeloma cell viability – MM1S, calcein-AM fluorescence, 48 h, basal, profiling panel (AID 1165).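 Also: viability of MM1S multiple myeloma cells under basal unstimulated conditions; test concentration not given here.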 The following applies: higher = more signal.
Test [5] is described as follows: calcein-AM signal in unstimulated myeloma cells – cell-based, calcein-AM fluorescence, 48 h, PK04 Diversity Set, profiling panel (AID 1166).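 Also: cells grown under basal conditions without added stimulus; test concentration not given here.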 The following applies: RPMI8226 myeloma viability, higher = more signal.
A short description of test [6]: JC-1 mitochondrial signal, unstimulated HepG2 cells – cell-based, JC-1 fluorescence, 24 h, 100 nL compound, profiling panel (AID 1167). Also: test concentration not given here. The following applies: HepG2 mitochondrial potential, higher = more signal.
Test [7] is described as follows: JC-1 mitochondrial signal, unstimulated adipocytes – cell-based, JC-1 fluorescence, 3T3-L1 adipocytes, 24 h, 100 nL compound, profiling panel (AID 1168). Also: test concentration not given here. To be noted: JC-1 mitochondrial fluorescence, higher = more signal, called active from +8 up or from −8 down.
A short description of test [8]: JC-1 mitochondrial signal, unstimulated myeloma cells – cell-based, JC-1 fluorescence, RPMI8226, 24 h, 100 nL compound, profiling panel (AID 1169). Also: test concentration not given here. To be noted: JC-1 mitochondrial potential fluorescence, higher = more signal.
Test [9] can be described thus: JC-1 mitochondrial signal, unstimulated MM1S myeloma – cell-based, JC-1 fluorescence, 24 h, 100 nL compound, profiling panel (AID 1170). Also: test concentration not given here. The following applies: MM1S mitochondrial potential, higher = more signal.
Test [10] can be described thus: resazurin metabolic signal in A549 cells – cell-based, resazurin fluorescence, 24 h, PK04 Diversity Set, profiling panel (AID 1171). Also: test concentration not given here. The following applies: A549 viability, higher = more signal, called active from +8 up or from −8 down.
Test [11] in a line: resazurin metabolic signal in HepG2 cells – cell-based, resazurin fluorescence, 24 h, PK04 Diversity Set, profiling panel (AID 1172). Also: test concentration not given here. To be noted: HepG2 viability, higher = more signal.
Test [12] is described as follows: budding yeast growth changes without added modifier – OD600, strain BY4716, 24 h, basal condition, primary screen (AID 1173). The following applies: S. cerevisiae BY4716 growth, OD600, 24 h; higher = more signal, called active from +8 up or from −8 down.
Test [13] can be described thus: viability profiling in MM1S myeloma cells – cell-based, resazurin fluorescence, basal, 24 h, PK04 Diversity Set, profiling panel (AID 1174). Also: test concentration not given here. To be noted: higher = more signal, called active from +8 up or from −8 down.
Test [14] concerns the target Dihydroorotate dehydrogenase (quinone), mitochondrial (Plasmodium falciparum (isolate 3D7)) (UniProt Q08210). As to the kind of experiment: inhibition of P. falciparum DHODH – biochemical, C-terminal His tag, absorbance 600 nm, primary screen (AID 1175).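 Also: recombinant parasite enzyme with a five histidine tag at its C terminus; test concentration not given here.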 The following applies: PfDHODH enzyme, DCIP absorbance 600 nm; higher = more signal, called active from +8 up or from −8 down.

Test [15] can be described thus: inhibition of PAO1 biofilm formation – strain PAO1, LB-PBS medium, absorbance 600 nm, primary screen (AID 1176). Also: test concentration not given here. To be noted: P. aeruginosa PAO1 growth/biofilm, A600, 12 h; higher = more signal.
Test [16] in a line: growth modulation of vineyard yeast isolate – strain RM11-1a, OD600, basal, 24 h, primary screen (AID 1177).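 Also: cultures grown under basal conditions with no added stressor; test concentration not given here.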 The following applies: S. cerevisiae RM11-1a growth, OD600, 24 h; higher = more signal, called active from +8 up or from −8 down.
A short description of test [17]: growth of efflux-deficient E. coli DRC39 – strain DRC39, OD650, 24 h, E. coli filamentation inducers, primary screen (AID 1178).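 Also: growth measured as culture turbidity by optical density at 650 nm; test concentration not given here.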 To be noted: E. coli DRC39 acrAB, higher = more signal, called active from +8 up or from −8 down.
Test [18] can be described thus: growth of efflux-deficient E. coli DRC39 – strain DRC39, OD650, 48 h, E. coli filamentation inducers, primary screen (AID 1179).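 Also: screen aims at cell division blockers that make cells filament.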 The following applies: E. coli DRC39 delta-acrAB growth, higher = more signal, called active from +8 up or from −8 down.
Test [19] can be described thus: viability profiling in RPMI8226 myeloma cells – cell-based, resazurin fluorescence, basal, 24 h, PK04 Diversity Set, profiling panel (AID 1180).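 Also: RPMI8826 multiple myeloma cell line at 5000 cells per well; test concentration not given here.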 The following applies: higher = more signal.
Test [20] deals with E3 ubiquitin-protein ligase XIAP (Homo sapiens) (UniProt P98170). The test can be described thus: small molecules binding XIAP protein – biophysical, small-molecule microarray, fluorescence 635 nm, primary screen (AID 1181).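 Also: score merges 667 nm emission and signal to noise over triplicate slides.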 To be noted: higher = more signal.
Chain of E3 ubiquitin-protein ligase XIAP (Homo sapiens) (P98170 whole entry, looked up): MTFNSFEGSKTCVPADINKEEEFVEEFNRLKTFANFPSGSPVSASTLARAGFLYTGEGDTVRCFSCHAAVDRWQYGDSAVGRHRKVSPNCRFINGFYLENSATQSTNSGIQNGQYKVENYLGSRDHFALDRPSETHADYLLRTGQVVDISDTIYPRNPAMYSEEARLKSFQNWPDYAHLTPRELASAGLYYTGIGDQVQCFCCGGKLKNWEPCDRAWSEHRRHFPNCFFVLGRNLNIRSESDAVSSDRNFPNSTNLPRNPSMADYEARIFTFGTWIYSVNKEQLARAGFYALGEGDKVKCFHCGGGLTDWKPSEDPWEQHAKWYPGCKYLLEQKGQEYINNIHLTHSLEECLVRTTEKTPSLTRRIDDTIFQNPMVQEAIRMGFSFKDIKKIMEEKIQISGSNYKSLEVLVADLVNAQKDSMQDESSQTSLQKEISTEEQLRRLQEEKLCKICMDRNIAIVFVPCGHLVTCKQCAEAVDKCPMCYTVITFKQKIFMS

We go through nine compounds from PubChem BioAssay.

Activity calls are given as the source filed them. Unless noted, no rule for the calls is given here.

Chain of Dihydroorotate dehydrogenase (quinone), mitochondrial (Plasmodium falciparum (isolate 3D7)) (Q08210 whole entry, looked up): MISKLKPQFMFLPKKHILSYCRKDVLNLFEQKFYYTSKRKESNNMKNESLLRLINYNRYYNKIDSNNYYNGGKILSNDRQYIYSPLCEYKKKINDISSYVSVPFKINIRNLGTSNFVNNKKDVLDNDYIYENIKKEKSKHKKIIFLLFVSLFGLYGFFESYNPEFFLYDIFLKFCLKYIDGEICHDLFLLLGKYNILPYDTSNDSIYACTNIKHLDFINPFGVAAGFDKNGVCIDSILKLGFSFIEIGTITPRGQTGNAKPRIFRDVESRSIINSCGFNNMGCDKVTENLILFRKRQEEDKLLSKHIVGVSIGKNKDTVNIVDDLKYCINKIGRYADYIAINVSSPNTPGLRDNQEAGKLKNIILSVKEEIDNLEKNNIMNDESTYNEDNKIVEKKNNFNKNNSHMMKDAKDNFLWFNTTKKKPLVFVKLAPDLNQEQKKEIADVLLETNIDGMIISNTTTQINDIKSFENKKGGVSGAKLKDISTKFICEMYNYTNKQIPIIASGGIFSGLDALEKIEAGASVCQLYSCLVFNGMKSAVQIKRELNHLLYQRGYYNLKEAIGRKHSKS

With `Cc1ccc(S[C@]2(C(=O)NC(C)C)CC(=O)N(Cc3cc(C(F)(F)F)cc(C(F)(F)F)c3)[C@@H]2c2ccc(CO)cc2I)cc1`, the z-score in [1] was 0.813; in test [2] it was -0.477; in test [3] it was 0.678; in [4], -1.66; in test [5] it was -2.24; in [6], 0.517. The z-score in test [7] is 0.667 (inactive); in test [8], -0.455; in test [9], -1.79; in test [10], -0.101 (inactive); in test [11], 0.53; in test [12] it was -2.86 (inactive). Moreover, the z-score was -2.27 (inactive) in test [13]; 0.447 (inactive) in test [15]; -0.59 (inactive) in test [16]; 0.498 (inactive) in test [17]; 1.02 (inactive) in test [18]; -2.55 in test [19]. Moreover, the composite z-score was 0.4 (inactive) in test [14] and -0.209 in test [20].
Consider `C=CC[C@]1(C(=O)N2CCCCC2)N=C(c2ccc(OCCCO)cc2)O[C@H]1c1ccccc1N=[N+]=[N-]`, for which the z-score in [1] was -0.871; in test [2], 1.65; in [3] it was -0.715; in [4] it was -1.56; in test [5], -2.55; in test [6], 0.654. Besides, the z-score in [7] was 0.866 (inactive); in test [8] it was -1.17; in test [9] it was -0.511; in [10], -1.19 (inactive); in test [11], -0.0748; in [12], -0.807 (inactive). The z-score in test [13] was -1.91 (inactive); in test [15] it was 0.274 (inactive); in test [16], 1.55 (inactive); in test [17], 0.16 (inactive); in test [18], -0.58 (inactive); in test [19] it was -1.15. Further, the composite z-score in [14] is 2.06 (inactive); in test [20], 1.74.
Consider `CC(C)(C)OC(=O)CC[C@]1(C(=O)N2CCCCC2)N=C(c2ccc(OCCCO)cc2)O[C@H]1c1ccccc1`, for which the z-score is 2.04 in test [1]; 1.24 in [2]; 1.01 in test [3]; 0.523 in test [4]; -1.04 in [5]; 2.2 in test [6]. In addition, the z-score was 2.09 (inactive) in test [7]; -0.123 in [8]; 0.317 in test [9]; -0.354 (inactive) in test [10]; -0.302 in test [11]; -1.05 (inactive) in test [12]. Besides, the z-score was -1.37 (inactive) in [13]; 0.0937 (inactive) in test [15]; -0.374 (inactive) in test [16]; 0.627 (inactive) in test [17]; 0.837 (inactive) in test [18]; -0.128 in test [19]. Also, the composite z-score in test [14] was -0.892 (inactive); in test [20], 0.354.
In the case of `C=C[C@H](OC)[C@@H](OC(=O)Nc1ccc(SC)cc1)c1ccc(O)c(F)c1`, the z-score was 0.137 in [1]; 0.0047 in test [2]; -0.14 in [3]; -0.913 in test [4]; -1.07 in [5]; -2.33 in [6]. The z-score in test [7] is 3.02 (inactive); in test [8] it was -1.09; in test [9], -0.75; in test [10], -0.538 (inactive); in test [11], -0.0359; in [12], -2.99 (inactive). The z-score is 0.0545 (inactive) in test [13]; 1.88 (inactive) in test [15]; -0.703 (inactive) in test [16]; 0.543 (inactive) in [17]; 0.519 (inactive) in [18]; 0.035 in test [19]. Moreover, the values for the composite z-score in test [14] and in test [20] were -2.05 (inactive) and -0.192, respectively.
`CCCNC(=O)[C@@H]1c2ccccc2C(=O)N(C2CCCCC2)[C@H]1c1ccc(CO)cc1`: the z-score is 0.285 in test [1]; -0.144 in [2]; 0.107 in [3]; -0.524 in test [4]; 0.0117 in [5]; 2.29 in test [6]. For the same compound, the z-score was 0.00608 (inactive) in test [7]; -0.192 in test [8]; -0.401 in test [9]; 1.58 (inactive) in test [10]; 0.358 in test [11]; 1.27 (inactive) in test [12]. Also, the z-score was -0.206 (inactive) in [13]; -0.329 (inactive) in test [15]; 1.61 (inactive) in [16]; 0.619 (inactive) in test [17]; 0.521 (inactive) in test [18]; -0.154 in test [19]. Besides, the composite z-score was 1.05 (inactive) in [14] and 0.304 in test [20].
Take `CC(c1ccccc1)C(O)C1C=CC2C(=O)N(C)C(=O)C2N1N(c1ccccc1)c1ccccc1` (stereo not given): the z-score in test [1] was -0.279; in [2] it was -1.94; in test [3] it was 0.919; in [4], 0.455; in test [5], 0.427; in test [6], -0.288. Further, the z-score in test [7] is -1.37 (inactive); in test [8], -0.17; in [9], -0.939; in [10] it was -0.346 (inactive); in [11], -1.22; in test [12], -0.0972 (inactive). Besides, the z-score was -1.91 (inactive) in test [13]; 0.419 (inactive) in test [15]; 0.265 (inactive) in test [16]; -0.502 (inactive) in test [17]; -0.0284 (inactive) in test [18]; -1.8 in test [19]. Also, the composite z-score in [14] is -0.0374 (inactive); in [20], -0.0918.
Regarding `COc1ccc([Si](C)(C)[C@@H]2[C@@H](CCO)O[C@]3(C(=O)N(Cc4ccccc4)c4ccccc43)[C@H]2C)cc1`, the z-score in [1] was -0.617; in test [2], 0.725; in [3] it was -0.495; in test [4], -1.22; in [5], -2.05; in test [6], 2.34. The z-score in [7] was 0.358 (inactive); in test [8], -0.181; in [9] it was 0.849; in test [10] it was -1.69 (inactive); in [11], -1; in test [12], 0.212 (inactive). Moreover, the z-score is -0.604 (inactive) in test [13]; 0.13 (inactive) in [15]; 0.347 (inactive) in test [16]; 0.916 (inactive) in test [17]; -0.326 (inactive) in test [18]; -0.372 in [19]. Further, the composite z-score in [14] is 0.825 (inactive); in test [20], -0.232.
Take `COCCOC(=O)N1C(=O)[C@@]2(c3cc(C#CCCO)ccc31)[C@H](c1ccc(OCCO)cc1)N1[C@H](c3ccccc3)[C@H](c3ccccc3)OC(=O)[C@H]1[C@@H]2C(=O)NC[C@H](O)c1ccccc1`: the z-score is 0.0831 in test [1]; 1.33 in test [2]; -0.796 in test [3]; 0.0067 in test [4]; -1.06 in test [5]; -0.0377 in test [6]. For the same compound, the z-score in test [7] was 0.357 (inactive); in [8] it was 0.0686; in [9] it was -0.709; in [10], 0.703 (inactive); in test [11] it was 0.542; in test [12] it was 1.64 (inactive). Besides, the z-score in test [13] is -0.149 (inactive); in [15] it was 1.39 (inactive); in [16] it was 2.33 (inactive); in [17] it was 0.0733 (inactive); in test [18], -0.534 (inactive); in test [19], 0.471. The composite z-score is 1.06 (inactive) in [14] and 0.106 in [20].
As to `NC(=O)NCC#Cc1ccc2c(c1)[C@]1(C(=O)N2)[C@H](c2ccccc2OCCO)N2[C@H](c3ccccc3)[C@H](c3ccccc3)OC(=O)[C@H]2[C@@H]1C(=O)N1CCN(c2ncccn2)CC1`, the z-score in [1] is -0.525; in test [2], 0.932; in test [3] it was 0.238; in test [4], 0.147; in test [5], 0.598; in test [6], -1.48. For the same compound, the z-score in test [7] was 1.08 (inactive); in test [8], -0.356; in test [9], -0.293; in [10] it was 0.157 (inactive); in test [11], -0.381; in [12], 0.887 (inactive). The z-score was -0.17 (inactive) in [13]; 2.31 (inactive) in [15]; 2.03 (inactive) in [16]; 1.27 (inactive) in test [17]; 0.158 (inactive) in [18]; 1.19 in test [19]. The figures for the composite z-score in [14] and in test [20] were -0.343 (inactive) and -0.178, respectively.
